Outcome and Potency data for 27 compounds are collected here from PubChem BioAssay (Tox21).

Values joined by “and” are separate entries in the source; they are usually repeats but may differ in a detail not shown here. Equal values may be shown once. Inconclusive results are not listed. A structure can be active in one record and inactive in another. Active and inactive are the calls of the source. Unless noted, the call rests on the fitted dose curve.

Test [1] in a line: qHTS assay to identify small molecule agonists of the sonic hedgehog signaling (Shh) pathway (AID 1259368).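 Further: NIH/3T3-derived 3T3Gli1-Luc cells carrying a stable Gli1-driven firefly luciferase reporter; series mostly up to about 92 µM; nearly all actives have a fitted effect of over 15% in size.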 The method in brief: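 A Gli1 transcriptional response element controlled firefly luciferase in 3T3Gli1-Luc cells. Compounds and a positive control were added 4 hr after plating, and cells were incubated a further 24 hr at 37 C before luminescence detection.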
Test [2] in a line: qHTS assay to identify small molecule antagonists of the sonic hedgehog signaling (Shh) pathway (AID 1259369). Further: nearly all actives have a fitted effect of over 45% in size. Further: potency means the concentration at half of the fitted maximal effect. The method in brief: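 For antagonist detection, the reporter line received test compounds together with conditioned medium, incubated 24hr at 37 C, 5% CO2, then luminescence was recorded following 30min room-temperature luciferase reagent incubation.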
A general note: Quantitative high-throughput screening tests each substance at several concentrations.

Test [3] concerns the target Estrogen receptor beta (Homo sapiens) (UniProt Q92731). Put plainly: qHTS assay to identify small molecule agonists of the estrogen receptor beta (ER-beta) signaling pathway (AID 1259377; active means well fitted activation curve with a large enough effect in the signal ratio in the repeat runs, not every such curve was filed as active; the % refers to the signal ratio; further: potency means the concentration at half of the fitted maximal effect). The procedure, abridged:
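Ratiometric beta-lactamase FRET read-out came after 2 h substrate loading at room temperature. It followed 16 h compound treatment at 37C of GripTite HEK293T cells carrying a UAS-bla reporter, plated in 2% charcoal-stripped FBS medium.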

Test [4] has the same target. Put plainly: qHTS assay to identify small molecule antagonists of the estrogen receptor beta (ER-beta) signaling pathway (AID 1259378; active means well fitted inhibition curve with a large enough effect in the signal ratio in the repeat runs, not every such curve was filed as active; the % refers to the signal ratio). The method in brief: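 Antagonist mode: compounds added to beta-lactamase reporter HEK293T ER-beta-UAS cells stimulated with E2 (1nM final), 16 hr at 37C. LiveBLAzer B/G FRET substrate, 2 hours room temperature, fluorescence read-out.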

Test [5] is described as follows: qHTS assay to identify small molecule agonists of the androgen receptor (AR) signaling pathway in the presence of an antagonist - cell viability counter screen (AID 1259379; active means well fitted curve in the direction sought with a large enough effect in the repeat runs; an effect the other way counts as inactive or inconclusive; further: nearly all actives have a fitted effect of over 25% in size; further: potency means the concentration at half of the fitted maximal effect). The procedure, abridged:
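Seed MDA-kb2 at 3,000 cells/well; incubate 5 hr, 37C, 0% CO2. Add nilutamide to 3.0uM final, then pin compounds at 15 concentrations. Incubate 16 hr. Add CellTiter-Fluor at 15 hr, read fluorescence after 1 hr.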

Test [6] in a line: qHTS assay to identify small molecule agonists of the estrogen receptor beta (ER-beta) signaling pathway - cell viability counter screen (AID 1259380; active means well fitted curve in the direction sought with a large enough effect in the repeat runs; an effect the other way counts as inactive or inconclusive; further: nearly all actives have a fitted effect of over 30% in size; further: potency means the concentration at half of the fitted maximal effect). The procedure, abridged:
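CellTiter-Glo read, 30 min RT, same wells as bla assay; cells ER-beta-UAS-bla HEK293T; 16 hr compound, 37C; medium 2% charcoal-stripped FBS.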

Test [7] can be described thus: qHTS assay to identify small molecule antagonists of the estrogen receptor beta (ER-beta) signaling pathway - cell viability counter screen (AID 1259382; active means well fitted curve in the direction sought with a large enough effect in the repeat runs; an effect the other way counts as inactive or inconclusive; further: nearly all actives have a fitted effect of over 55% in size; further: potency means the concentration at half of the fitted maximal effect). The procedure, abridged:
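In this multiplexed counter screen, cells were seeded at 2,000 per well in medium with 2% charcoal-stripped FBS and incubated 6 hr before compound and 1nM final E2 were added. Sixteen hours later, ATP-based luminescence reported viability.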

In test [8] the target is Estrogen receptor (Homo sapiens) (UniProt P03372). Put plainly: qHTS assay to identify small molecule agonists of the estrogen receptor alpha (ER-alpha) signaling pathway in the presence of an antagonist (AID 1259383). Further: nearly all actives have a fitted effect of over 15% in size. Further: potency means the concentration at half of the fitted maximal effect. On activation: top concentration of the series differs between compounds. The method in brief: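 Stably transfected VM7Luc4E2 reporter cells, kept 5 days in charcoal-stripped serum, received ICI-182,780 at 10.0nM final before compound addition. Following 22hr incubation at 37C and 5% CO2, luciferase signal was read by luminescence.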
Chain of Estrogen receptor (Homo sapiens) (P03372 whole entry, looked up): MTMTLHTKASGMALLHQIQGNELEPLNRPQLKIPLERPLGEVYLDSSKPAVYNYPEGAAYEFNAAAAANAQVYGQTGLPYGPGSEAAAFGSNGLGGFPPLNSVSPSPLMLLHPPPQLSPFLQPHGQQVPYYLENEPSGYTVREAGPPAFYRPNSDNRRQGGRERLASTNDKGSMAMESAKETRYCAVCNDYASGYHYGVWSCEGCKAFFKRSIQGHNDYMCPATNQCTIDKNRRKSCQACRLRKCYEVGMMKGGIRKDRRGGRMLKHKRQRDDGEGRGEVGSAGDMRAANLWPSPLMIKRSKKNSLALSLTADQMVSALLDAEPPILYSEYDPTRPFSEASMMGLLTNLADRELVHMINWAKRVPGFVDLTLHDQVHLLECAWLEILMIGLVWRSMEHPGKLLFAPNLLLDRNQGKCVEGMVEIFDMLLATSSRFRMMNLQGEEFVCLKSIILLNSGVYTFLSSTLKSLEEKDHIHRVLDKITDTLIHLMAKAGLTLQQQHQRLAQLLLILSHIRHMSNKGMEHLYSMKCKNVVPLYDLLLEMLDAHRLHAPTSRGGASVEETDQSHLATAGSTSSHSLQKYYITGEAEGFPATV

A short description of test [9]: qHTS assay to identify small molecule agonists or antagonists of the thyroid stimulating hormone receptor (TSHR) signaling pathway - wild type cell line counter screen (AID 1259384). The procedure, abridged:
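Counter screen in untransfected Hek293: compounds (15-point titration, triplicate) plus phosphodiesterase inhibitor Ro20-1724 added after 18 h plating; 30 min RT. Intracellular cAMP via competitive d2/cryptate immunoassay, 1 h incubation.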

The target of test [10] is Androgen receptor (Homo sapiens) (UniProt P10275). Put plainly: qHTS assay to identify small molecule agonists of the androgen receptor (AR) signaling pathway in the presence of an antagonist (AID 1259381). Further: nearly all actives have a fitted effect of over 15% in size. The procedure, abridged: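 Test compounds at 15 concentrations were incubated for 16hr with MDA-kb2 reporter cells in presence of 3.0uM nilutamide (final). Signal: ONE-Glo luciferase luminescence.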
Chain of Androgen receptor (Homo sapiens) (P10275 whole entry, looked up): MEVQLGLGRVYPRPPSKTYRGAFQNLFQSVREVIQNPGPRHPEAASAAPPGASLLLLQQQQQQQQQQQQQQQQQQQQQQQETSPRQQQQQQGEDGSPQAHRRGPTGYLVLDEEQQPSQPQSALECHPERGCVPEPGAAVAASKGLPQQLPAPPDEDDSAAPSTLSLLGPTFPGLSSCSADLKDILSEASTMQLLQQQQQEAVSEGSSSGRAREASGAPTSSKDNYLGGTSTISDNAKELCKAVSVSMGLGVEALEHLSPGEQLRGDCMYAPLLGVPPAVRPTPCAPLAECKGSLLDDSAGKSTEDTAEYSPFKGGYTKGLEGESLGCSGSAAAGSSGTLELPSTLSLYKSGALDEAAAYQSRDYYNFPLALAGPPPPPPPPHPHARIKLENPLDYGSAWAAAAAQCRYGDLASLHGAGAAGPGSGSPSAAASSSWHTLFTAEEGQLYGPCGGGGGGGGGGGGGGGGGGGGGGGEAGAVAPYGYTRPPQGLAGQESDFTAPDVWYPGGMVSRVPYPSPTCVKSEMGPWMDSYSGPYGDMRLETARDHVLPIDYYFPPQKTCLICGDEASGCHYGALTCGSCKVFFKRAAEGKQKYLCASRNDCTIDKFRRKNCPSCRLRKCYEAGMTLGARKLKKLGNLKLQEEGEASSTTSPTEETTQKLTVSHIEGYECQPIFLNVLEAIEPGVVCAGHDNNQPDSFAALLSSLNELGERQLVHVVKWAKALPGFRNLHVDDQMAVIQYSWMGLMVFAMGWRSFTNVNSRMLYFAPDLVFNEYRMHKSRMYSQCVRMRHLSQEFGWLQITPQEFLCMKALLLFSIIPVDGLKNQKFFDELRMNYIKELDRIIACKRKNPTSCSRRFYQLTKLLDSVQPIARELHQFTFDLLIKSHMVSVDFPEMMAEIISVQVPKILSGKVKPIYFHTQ

Chain of Estrogen receptor beta (Homo sapiens) (Q92731 whole entry, looked up): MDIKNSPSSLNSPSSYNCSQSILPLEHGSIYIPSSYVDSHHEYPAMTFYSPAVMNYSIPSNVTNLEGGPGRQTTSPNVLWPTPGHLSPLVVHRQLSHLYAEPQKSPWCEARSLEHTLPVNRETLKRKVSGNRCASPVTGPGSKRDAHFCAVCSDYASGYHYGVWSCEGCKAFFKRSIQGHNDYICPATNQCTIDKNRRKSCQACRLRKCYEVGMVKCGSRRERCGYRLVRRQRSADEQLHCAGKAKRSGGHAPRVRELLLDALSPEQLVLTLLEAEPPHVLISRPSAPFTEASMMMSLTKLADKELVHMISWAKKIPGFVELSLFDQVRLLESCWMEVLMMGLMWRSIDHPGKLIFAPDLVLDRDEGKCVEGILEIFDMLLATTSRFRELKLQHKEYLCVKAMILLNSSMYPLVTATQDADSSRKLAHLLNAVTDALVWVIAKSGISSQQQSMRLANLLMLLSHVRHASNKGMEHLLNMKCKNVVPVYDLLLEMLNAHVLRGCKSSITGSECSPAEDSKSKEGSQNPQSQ

As for `COc1cccc(C=O)c1`, the compound was classed as inactive in [1], in test [4] and in [9]. The Potency result in [2], in test [3], in test [5], in test [6], in test [7] and in [8] was “inactive” throughout.
As to `O=C1CC(=O)NC(=O)N1`, the outcome in [1], in [4] and in test [9] was inactive. In addition, the Potency entry in test [2], in [3], in test [5], in test [6], in [7] and in [8] was “inactive” throughout.
With `Cc1cc(OC(=O)N(C)C)nn1C(=O)N(C)C`, the result in [1], in test [4] and in test [9] was inactive. Further, the Potency result in test [2], in test [3], in test [5], in [6], in test [7] and in [8] was “inactive” throughout.
Take `C/C=C/CC#N`: the compound was called inactive in test [1], in [4] and in test [9]. Also, the Potency entry in [2], in test [3], in test [5], in test [6], in [7] and in [8] was “inactive” in each case.
In the case of `CCC(C(N)=O)N1CCCC1=O` (configuration not stated), the compound was called inactive in test [1], in test [4] and in [9]. Moreover, the Potency result in [2], in test [3], in [5], in [6], in test [7] and in [8] was “inactive” each time.
In the case of `O=C(Cl)CCl`, the compound was classed as inactive in test [1], in test [4] and in test [9]. Also, the Potency entry in [2], in test [3], in [5], in test [6], in [7] and in [8] was “inactive” each time.
Regarding `O=C(Cl)C(Cl)Cl`, the result in test [1], in test [4] and in [9] was inactive. The Potency result in test [2], in [3], in test [5], in test [6], in test [7] and in test [8] was “inactive” throughout.
With `O=C1C2CC=CCC2C(=O)N1SC(Cl)(Cl)Cl` (configuration not stated), the outcome in test [1], in test [4] and in test [9] was inactive. Besides, the Potency entry in test [2] is “inactive and 2.69 µM (active)”; in [3], 8.6 µM (active); in test [5], 30.1 µM (active); in [6] it was “inactive and 30.1 µM (active)”; in test [7], “inactive and 30.1 µM (active)”; in test [8], 2.42 µM (active) and inactive.
As for `CCCN1CCC[C@@H]2Cc3[nH]ncc3C[C@H]21`, the compound was classed as inactive in [1], in [4] and in [9]. The Potency result in test [2], in test [3], in test [5], in test [6], in test [7] and in test [8] was “inactive” throughout.
As for `O=P(O)(O)CN(CP(=O)(O)O)CP(=O)(O)O`, the compound was classed as inactive in [1], in test [4] and in test [9]. In addition, the Potency entry in test [2], in [3], in test [5], in test [6], in [7] and in test [8] was “inactive” throughout.
As for `C=C1C[C@@H]2[C@H](CC[C@]3(C)C(=O)CC[C@@H]23)[C@@]2(C)C=CC(=O)C=C12`, the outcome in [1], in test [4] and in test [9] was inactive. In addition, the Potency in [2] is 6.68 µM (active). Also, the Potency result in [3], in test [5], in [6], in test [7] and in test [8] was “inactive” each time.
`c1cncc([C@@H]2CCCCN2)c1`: the compound was called inactive in test [1], in test [4] and in test [9]. In addition, the Potency entry in [2], in test [3], in [5], in test [6], in [7] and in [8] was “inactive” throughout.
Consider `CC(Cc1ccccc1)NCCn1cnc2c1c(=O)n(C)c(=O)n2C` (configuration not stated), for which the call in [1], in test [4] and in [9] was inactive. Besides, the Potency result in test [2], in test [3], in test [5], in test [6], in [7] and in test [8] was “inactive” throughout.
In the case of `CCN(CCO)CCn1c(Cc2ccccc2)nc2c1c(=O)n(C)c(=O)n2C`, the outcome in [1], in [4] and in [9] was inactive. Further, the Potency entry in test [2], in test [3], in test [5], in [6], in test [7] and in test [8] was “inactive” throughout.
For the compound `COc1ccccc1OC`, the compound was called inactive in test [1], in [4] and in test [9]. The Potency result in test [2], in test [3], in [5], in [6], in test [7] and in test [8] was “inactive” each time.
In the case of `CC(=O)CN(CC(C)=O)N=O`, the compound was called inactive in test [1], in [4] and in test [9]. Further, the Potency result in [2], in test [3], in test [5], in test [6], in test [7] and in test [8] was “inactive” in each case.
For the compound `CC1NCCOC1c1ccccc1` (configuration not stated), the compound was called inactive in [1], in test [4] and in [9]. The Potency result in test [2], in test [3], in [5], in test [6], in test [7] and in test [8] was “inactive” throughout.
Turning to `COP(=O)(OC)O/C(C)=C/C(=O)N(C)C`, the compound was classed as inactive in test [1], in test [4] and in test [9]. In addition, the Potency result in [2], in [3], in test [5], in [6] and in test [8] was “inactive” in each case.
With `C=CC=O`, the outcome in test [1], in test [4] and in test [9] was inactive. In addition, the Potency result in [2], in test [3], in test [5], in test [6] and in test [7] was “inactive” in each case.
Consider `CCOC(=O)c1ncn2c1CN(C)C(=O)c1c(I)cccc1-2`, for which the outcome in test [1], in [4] and in test [9] was inactive. The Potency entry in [2], in test [3], in test [5], in test [6] and in test [8] was “inactive” each time.
In the case of `NC(=O)CS(=O)C(c1ccccc1)c1ccccc1` (configuration not stated), the result in test [1], in test [4] and in test [9] was inactive. Besides, the Potency entry in test [2], in [3], in test [5], in test [7] and in [8] was “inactive” in each case.
On to `O=C(O)c1c(Cl)ccc2cc(Cl)cnc12`, for which the call in [1], in test [4] and in [9] was inactive. Besides, the Potency entry in test [2], in [3], in [5], in [6] and in test [8] was “inactive” throughout.
For `ClCCCCCCCl`, the compound was called inactive in test [1], in test [4] and in [9]. For the same compound, the Potency entry in [2], in [3], in test [5], in test [6] and in [7] was “inactive” each time.
For the compound `CC(C)c1ccc(O)cc1`, the call in test [1], in test [4] and in test [9] was inactive. Also, the Potency entry in test [2], in [3], in test [5], in test [6] and in test [7] was “inactive” throughout.
Turning to `CC(C)(N)Cc1ccccc1Cl`, the call in test [1], in test [4] and in [9] was inactive. Further, the Potency result in test [2], in test [3], in test [5], in test [10] and in [8] was “inactive” in each case.
With `OCC(Cl)CCl` (configuration not stated), the outcome in test [1] and in test [4] was inactive. The Potency entry in [2], in test [3], in test [5], in test [6] and in test [8] was “inactive” each time.
For the compound `ClCCCCl`, the call in test [1], in test [4] and in [9] was inactive. Further, the Potency result in test [2], in [3], in test [5], in test [6] and in test [7] was “inactive” throughout.
